# Assay results published in PubChem BioAssay (NCI).
# This is part of a sample that, as a whole, favours compounds with a hit. Of some 83,000 tested, about 20% had one in any assay.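 Treatment: one concentration, 48 hours, 96-well format. Scoring: percent growth, with anything below 10 considered active.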 Calls of active or inactive are those of the source.
# Test system: HCC-2998 colon
# Test: NCI-60 one-dose screen, 48 h (100 = growth as untreated, 0 = no growth, -100 = all killed)
# Settings: 10 µM unless noted
# Method: Growth inhibition of the HCC-2998 human tumor cell line is measured as a screen for anti-cancer activity. Cells are grown in 96 well plates and exposed to the test compound for 48 hours. Compounds are tested at a single concentration, which is 10^-5 M for most compounds. The reported endpoint is percent growth (GI% or GIPRCNT), where numbers from 0 - 100% represent growth inhibition, and numbers from -100% - 0 represent cell death. For example, a value of 40 represents 60% growth inhibition. A value of 0 means no net growth occurred over the course of the experiment. A value of -40 indicates 40% of cells at the beginning of the experiment died by the end of the experiment. A value of -100 means all cells are dead at the end of the experiment.
# NCI-60 Human Tumor Cell Lines Screen was performed using the standard one-dose NCI protocol, which is described in more detail at https://dtp.cancer.gov/discovery_development/nci-60/default.htm.
# Compounds with GIPRCNT values below 10 were considered active. Activity score was based on GIPRCNT using the following formula: […]
# Score is 0 for GIPRCNT values of 100 or above, 50 for GIPRCNT values of 0, and 100 for GIPRCNT values of -100.
row,Structure (SMILES),growth
1,Nc1cc(C(=O)NC[C@H]2CN(c3ccc(N4CCC(C(=O)O)CC4)cc3)C(=O)O2)ccc1Cl,107% (inactive)
2,O=C1C(Cl)=C(NCCCCCCNC2=C(Cl)C(=O)c3ccccc3C2=O)C(=O)c2ccccc21,103% (inactive)
3,Cc1[nH]c(=O)[nH]c(=O)c1Br,87.8% (inactive)
4,CN(C)S(=O)(=O)c1cccc(C(=O)Nc2nc(-c3ccc(F)c(F)c3)cs2)c1,88.1% (inactive)
5,COc1ccc(Nc2nc(-c3cc(O)c(C)c(C)c3O)cs2)cc1,110% (inactive)
6,CCOC(=O)c1c(NC(=O)c2ccc(Cl)cc2)sc2c(CN(C)C)c(O)ccc12,-71.7% (active)
7,NC(=O)C(=O)c1ccccc1NC=O,107% (inactive)
8,NS(=O)(=O)c1ccc(N=Nc2c(O)n(Cc3ccccc3)c3ccc(Cl)cc23)cc1,101% (inactive)
9,COc1ccc(NC2=C(I)C(=O)c3ncccc3C2=O)cc1,47.6% (inactive)
10,Nc1ncnc2c1c(-c1cccc(Cl)c1)nn2CC(=O)N1CCOCC1,110% (inactive)
11,O=C1NC2(Nc3ccccc31)C(=O)Nc1c(Cl)cc(Cl)cc12 (stereo not given),104% (inactive)
12,Cc1c(-c2ccc(O)cc2)n(Cc2ccc(OCCN3CCCCCC3)cc2)c2ccc(O)cc12,114% (inactive)
13,COc1ccc(-c2noc(C(=O)O)c2-c2cc(OC)c(OC)c(OC)c2)cc1,58% (inactive)
14,N=C(N)c1ccc(-c2ccc(-c3ccccc3)o2)cc1,-74.5% (active)
15,COc1ccc(C(=O)N2c3ccccc3Sc3ccccc32)c(OC)c1,12.8% (inactive)
16,c1ccc2cc(C[n+]3ccn(CCCCCCCCCCn4cc[n+](Cc5ccc6ccccc6c5)c4)c3)ccc2c1,25.2% (inactive)
17,COc1ccc(\C=N/N=C(N)/C(N)=N\N=C/c2ccc(OC)cc2)cc1,110% (inactive)
18,Fc1cnccc1C1CC(c2ccc(N3CCNCC3)cc2)=NN1 (stereo not given),102% (inactive)
19,C/C(Cc1ccc(Cl)cc1)=C(\c1ccc(O)cc1)c1ccc(Cl)cc1,91.9% (inactive)
20,C1CCC([PH+](C2CCCCC2)C2CCCCC2[PH+](C2CCCCC2)C2CCCCC2)CC1.[Au].[CH-]1CCCCC1C1CCCC[N-]1 (stereo not given),-90.1% (active)

row,Structure (SMILES),growth
1,CN(C)Cc1ccc(O)c(C(=O)O)c1,109% (inactive)
2,CC(=O)Oc1ccc(/C(=C(\C)c2ccc(Cl)cc2)c2ccc(OCCN3CCCCC3)cc2)cc1,-4.12% (active)
3,CCOC(=O)n1cc(-c2nonc2-c2cn(C(=O)OCC)c3ccc(Br)cc23)c2ccccc21,86.9% (inactive)
4,COC(=O)Nc1nc2ccc(S(=O)c3ccccc3)cc2[nH]1 (stereo not given),74.1% (inactive)
5,Nc1[nH]n2cc(-c3ccccc3)nc2c1N=Nc1ccc(S(N)(=O)=O)cc1,45.5% (inactive)
6,COc1cc(-c2nccc3[nH]c(-c4ccc5cc[nH]c5c4)nc23)cc(OC)c1OC,-19.2% (active)
7,COc1cc2oc(-c3cccc(NC(=O)c4ccccc4)c3)cc(=O)c2c(OC)c1OC,87.8% (inactive)
8,O=C(O)c1cn(C2CC2)c2cc(N3CCN(Cc4ccc5ccccc5c4O)CC3)c(F)cc2c1=O,41.9% (inactive)
9,O=C1C(Cl)=C(Nc2ccc(S(=O)(=O)N3CCOCC3)cc2)C(=O)c2ccccc21,106% (inactive)
10,CN(/C(N)=N/N=C/c1c2ccccc2cc2ccccc12)C1CCCCC1,-69.9% (active)
11,COC12C=C/C(=C(/C(=O)OCc3ccncc3)C(=O)CCCCCCCCC3(OC)C=C/C(=C(/C(=O)OCc4ccncc4)C(=O)CCCCCCCC1)O3)O2,-83.4% (active)
12,O=C(O)c1cn(C2CC2)c2cc(N3CCN(C(=O)N(c4ccccc4)c4nc(-c5ccccc5)cs4)CC3)c(F)cc2c1=O,16.5% (inactive)
13,Cc1cn(-c2cc(NC(=O)c3cccc(C#Cc4cccc5[nH]nc(N)c45)c3)cc(C(F)(F)F)c2)cn1,39.1% (inactive)
14,Cc1cc(N2CCCCC2)cc(C)c1-c1csc(NC(=O)c2ccncc2)n1,97.4% (inactive)
15,O=C(CSc1nc2ccc([N+](=O)[O-])cc2[nH]1)Nc1ccc([N+](=O)[O-])cc1,31.1% (inactive)
16,O=C(Nc1cccc2ccccc12)NC1CC1,111% (inactive)
17,CN(C)c1ccc(-c2c(C#N)c(N)nn2C(=O)c2ccc(NC(=O)c3ccccn3)cc2)cc1,95.2% (inactive)
18,CS(=O)(=O)Nc1cncc(-c2ccc3ncnc(Nc4cncc(Cl)c4)c3c2)c1,95% (inactive)
19,Cn1cc(-c2csc(-c3c[nH]c4ccccc34)n2)c2cnccc21,87% (inactive)
20,COc1ccc(F)cc1/C=C/C(=O)/C=C(/C=C/c1cc(F)ccc1OC)OB(F)F,104% (inactive)
